Molecules are shown by their SMILES. Where a name gives a salt, the structure may show the parent alone. Read-outs that look alike come from different tables or passages of the source. Where only a bound is given, the exact number is not on record here.

The test system of the assay is thyroid hormone receptor (endogenous TRα and TRβ). Also on record: species or system GH3-TRE-Luc (rat pituitary); GH3-TRE-Luc luciferase reporter, antagonist mode against 1 nM T3, loss of signal, qHTS. The conditions noted are these: read-out: Average AC50 (uM) GH3-TRE-Antag.
The mark [1] stands for this setting: antagonist mode, 1 nM T3, no GH3 cytotoxicity hit, 24 h.
[2] abbreviates: antagonist mode, 1 nM T3, no GH3 cytotoxicity hit.

For orientation: AC50 means the midpoint of the concentration-response curve, whichever way the signal moves. As to `Oc1cc(Cl)c(Cl)cc1Cl` [2,4,5-Trichlorophenol], the AC50 under setting [1] is greater than 50 µM. `N#CSCc1ccccc1` [Benzyl thiocyanate]: under setting [2], the AC50 stood at 56.4 µM. Regarding `CCc1cc2c(s1)-n1c(C)nnc1CN=C2c1ccccc1Cl` [Etizolam], under setting [2], the AC50 is greater than 50 µM. Same read-out and setting: under `C[C@]12CC[C@H](O)C[C@H]1CC[C@@H]1[C@@H]2CC[C@]2(C)[C@@H](c3ccc(=O)oc3)C[C@H]3O[C@]132` [Bufogenin] stands 39.2 µM.

For the compound `OCC(c1ccc(Cl)cc1)c1ccc(Cl)cc1` [2,2-Bis(4-chlorophenyl)ethanol], the AC50 under setting [2] was 46.2 µM. Same read-out and setting: the result for `COP(=S)(OC)Oc1nc(Cl)c(Cl)cc1Cl` [Chlorpyrifos-methyl] reads 78.8 µM. Same read-out and setting: under `CN1C[C@H](C(=O)N[C@]2(C)O[C@@]3(O)[C@@H]4CCCN4C(=O)[C@H](Cc4ccccc4)N3C2=O)C=C2c3cccc4[nH]cc(c34)C[C@H]21` [Ergotamine D-tartrate] stands 36.2 µM. On the same count and under the same terms, under `C[C@]12CCC(=O)C[C@@H]1CC[C@@H]1[C@@H]2CC[C@@]2(C)[C@H]1CC[C@]2(C)O` [Mestanolone] stands 10.8 µM. On to `COc1ccc(N)cc1` [4-Methoxyaniline hydrochloride], for which the AC50 under setting [1] was determined as 81.8 µM. For `Cc1ccc2c(c1)[C@]13CCCC[C@@H]1[C@H](C2)N(C)CC3` [Dimemorfan phosphate], the AC50 under setting [2] is 42.3 µM. On to `COc1ccc(N)cc1` [4-Methoxyaniline], for which the AC50 under setting [1] amounted to 89.4 µM. For `CCOP(=S)(OCC)SCn1nnc2ccccc2c1=O` [Azinphos-ethyl], under setting [2], the AC50 is greater than 90 µM. Consider `O=C(Nc1ccccc1)Nc1cnns1` [Thidiazuron], for which the AC50 under setting [2] is 76.7 µM. Still for that read-out and setting: under `CC(C)CC(N(C)C)C1(c2ccc(Cl)cc2)CCC1` (centres unmarked) [Sibutramine hydrochloride] stands 29.8 µM.

For the compound `c1ccc2c(c1)sc1ccccc12` [Dibenzothiophene], the AC50 under setting [2] came out at 33.4 µM.

Regarding `O=C1Nc2ccc(Cl)cc2C(c2ccccc2)=NC1O` (centres unmarked) [Oxazepam], the AC50 (24 h, antagonist) was greater than 50 µM.

`CC(C)=CCN1CC[C@]2(C)c3cc(O)ccc3C[C@H]1[C@H]2C` [(+)-Pentazocine succinate]: the AC50 under setting [2] was determined as 37.2 µM. With `CCOP(=S)(OCC)SCSP(=S)(OCC)OCC` [Ethion], the AC50 under setting [2] is 71.9 µM. As to `CCc1cc(OC)c(C[C@@H](C)N)cc1OC` [(-)-2,5-Dimethoxy-4-ethylamphetamine hydrochloride], the AC50 (24 h, antagonist) worked out at 71.2 µM. For `C=C(Cl)CSC(=S)N(CC)CC` [Sulfallate], under setting [2], the AC50 was 86.5 µM. For the compound `Nc1ccc(-c2ccccc2)cc1` [4-Biphenylamine hydrochloride], the AC50 under setting [2] was 76.8 µM. The same measure, in the same setting: under `C[C@@H]1[C@H]2Cc3ccc(O)cc3[C@]1(C)CCN2C` [(-)-Metazocine fumarate (1:1)] stands 50.6 µM.

Turning to `CCOP(=S)(OCC)Oc1cnc2ccccc2n1` [Quinalphos], the AC50 under setting [2] was found to be 55.1 µM. On to `Clc1nc(Cl)nc(Cl)n1` [2,4,6-Trichloro-s-triazine], for which the AC50 under setting [2] is greater than 90 µM. Take `CN1C(=O)CN=C(c2ccccc2)c2cc(Cl)ccc21` [Diazepam]: the AC50 (24 h, antagonist) turned out to be 49.5 µM. `CC(C)(N)Cc1ccc(Cl)cc1` [Chlorphentermine hydrochloride]: the AC50 under setting [2] was 39.2 µM. Still for that read-out and setting: the result for `COP(=S)(OC)Oc1ccc([N+](=O)[O-])cc1Cl` [Dicapthon] reads 79 µM; that for `C[C@]12CC[C@H]3[C@@H](CCC4=CC(=O)CC[C@@]43C)[C@@H]1CC[C@@H]2OC(=O)CCc1ccccc1` [Testosterone 17-phenylpropionate], 30 µM; that for `Clc1ccccc1-c1ccccc1Cl` [2,2'-Dichlorobiphenyl], greater than 100 µM.

Regarding `Clc1cc(Cl)c(-c2cc(Cl)c(Cl)cc2Cl)cc1Cl` [2,2',4,4',5,5'-Hexachlorobiphenyl], the AC50 under setting [2] worked out at 35.4 µM. In the case of `Cc1ccc(OP(=O)(Oc2ccc(C)cc2C)Oc2ccc(C)cc2C)c(C)c1` [TXP], the AC50 (24 h, antagonist) stood at 70.6 µM. On to `CN(C)c1ccc(N=Nc2ccccc2)cc1` [4-(Dimethylamino)azobenzene], for which the AC50 under setting [2] was 80.1 µM.

As for `CCOP(=S)(OCC)Oc1ccc2c(C)c(Cl)c(=O)oc2c1` [Coumaphos], the AC50 under setting [2] is greater than 50 µM. As to `O=C(O)C(F)(F)C(F)(F)C(F)(F)C(F)(F)C(F)(F)C(F)(F)C(F)(F)F` [Ammonium perfluorooctanoate], the AC50 under setting [2] was 77.1 µM. The same measure, in the same setting: under `CCCSP(=S)(OCC)Oc1ccc(Cl)cc1Cl` (centres unmarked) [Prothiofos] stands 86.7 µM.

Take `Oc1cc(Cl)c(Cl)cc1Cl` [2,4,5-Trichlorophenol sodium salt]: under setting [1], the AC50 amounted to 77.4 µM. Consider `CNC(=O)Oc1cccc(N=CN(C)C)c1` [Formetanate hydrochloride], for which the AC50 under setting [2] worked out at 70.8 µM.

As to `Nc1ccc2c(c1)Cc1ccccc1-2` [2-Aminofluorene], the AC50 under setting [2] came out at 52 µM.

Take `CC[C@H]1C[C@H]2[C@@H]3CCC4=CC(=O)CC[C@@H]4[C@H]3CC[C@]2(C)[C@H]1O` [Oxendolone]: under “24 h, antagonist”, the AC50 was 21.2 µM. `CCCCC(CC)COP(=O)(Oc1ccccc1)Oc1ccccc1` (centres unmarked) [2-Ethylhexyl diphenyl phosphate]: under setting [2], the AC50 stood at 48.3 µM. With `CON(C)C(=O)Nc1ccc(Br)c(Cl)c1` [Chlorbromuron], the AC50 under setting [2] was determined as 60.7 µM.

For the origin of these results see publication PMC6792352, “Limited Chemical Structural Diversity Found to Modulate Thyroid Hormone Receptor in the Tox21 Chemical Library” (Environmental Health Perspectives, 2019).
